Screens deposited in PubChem BioAssay by NMMLSC.
Avidin bead fluor – compound fluoresces at 488/530 nm on avidin beads; compound fluorescence 488/530 nm, flow cytometry; hits give high values; fluorescence (KMESF) at 10 µM; 0.38% of 220,000 active; AID 1775; in the data active = fluorescence above about 47
RGS4-Gao reg – modulates binding of RGS4 to human Galphao; P09471; Multiplexed bead flow cytometry; actives lie on both sides; binding response (% of control), % at 10 µM; 0.33% of 220,000 active; in the data active = binding response below about 49% or above about 150%; inactive = in between;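 also: fluorescent Galphao activated with aluminum fluoride binding bead-coupled RGS4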
Target sequence (P09471 whole entry, looked up): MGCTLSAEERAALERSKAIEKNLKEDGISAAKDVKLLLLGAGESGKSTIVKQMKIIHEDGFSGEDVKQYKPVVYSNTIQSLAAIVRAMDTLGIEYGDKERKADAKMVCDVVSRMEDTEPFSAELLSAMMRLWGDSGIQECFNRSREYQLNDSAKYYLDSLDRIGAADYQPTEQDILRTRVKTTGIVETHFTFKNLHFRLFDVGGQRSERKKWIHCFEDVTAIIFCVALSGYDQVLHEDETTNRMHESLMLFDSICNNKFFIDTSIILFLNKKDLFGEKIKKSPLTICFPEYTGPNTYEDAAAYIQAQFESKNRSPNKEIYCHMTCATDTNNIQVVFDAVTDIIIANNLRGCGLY
GSH fluor – GSH bead compound fluorescence profile; GSH beads flow cytometry, compound fluorescence 488/530 nm; hits give high values; fluorescence (KMESF) at 10 µM; 0.25% of 190,000 active; in the data active = fluorescence above about 89;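 also: glutathione beads carrying GST-tagged Bcl family fusion proteins plus one bare bead set; values are compound well signal with DMSO vehicle wells as background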
RGS7-Gao reg – human RGS7-Galphao interaction regulation; AID 1439; binding response (% of control), % at 10 µM; 0.35% of 220,000 active; P09471; Multiplexed bead flow cytometry, RGS7-Galphao binding; actives lie on both sides; in the data active = binding response below about 49% or above about 150%; inconclusive = no clear call, values can overlap the other calls; inactive = in between;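 also: fluorescent Galphao held in activated GDP-AlF4 state binding bead-coupled RGS7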
RGS16-Gao HTS – regulators of human RGS16-Galphao interaction. O15492+P09471. AID 1441. bead-based flow cytometry RGS16-Galphao binding, fluorescence; actives lie on both sides. binding response (% of control), % at 10 µM. 0.38% of 220,000 active;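 also: Galphao activated by GDP with aluminum fluoride before binding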
RGS8-Gao reg – modulates binding of RGS8 to human Galphao | AID 1423 | 0.34% of 220,000 active | response (percent of control binding), % at 10 µM | multiplexed bead flow cytometry; actives lie on both sides; in the data active = response below about 60% or above about 140%; inactive = in between;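 also: Galphao activated as the GDP aluminium fluoride complex binding bead-coupled RGS8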
RGS-Gao – modulates binding between human RGS4 and Galphao | multiplexed bead flow cytometry, RGS–Galpha-o binding | shares compounds with RGS16-Gao HTS | RGS4–Galpha-o binding response, % at 10 µM | 99% of 1,600 active;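 also: fluorescently labeled Galpha-o bound to GDP with aluminium fluoride binding biotinylated RGS beads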
Target sequence (P09471 whole entry, looked up): as above
Target sequence (P49798 whole entry, looked up): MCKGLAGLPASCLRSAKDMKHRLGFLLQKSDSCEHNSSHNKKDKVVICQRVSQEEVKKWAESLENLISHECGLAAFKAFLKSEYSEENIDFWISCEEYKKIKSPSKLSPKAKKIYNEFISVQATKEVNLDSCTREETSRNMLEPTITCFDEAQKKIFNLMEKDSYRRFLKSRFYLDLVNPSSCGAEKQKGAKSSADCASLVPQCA
Biotin-avidin – interferes with biotinylated probe binding to avidin beads; inhibition, % at 10 µM; 1,700 tested, under 10 active; streptavidin beads, fluorescein-biotin binding, flow cytometry; shares compounds with RGS16-Gao HTS;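 active = inhibition above 50%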;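 also: median green fluorescence of gated singlet beads compared with DMSO control wells; 0% = DMSO wells and 100% = complete loss of bead fluorescence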
RGS8-Gao confirm – RGS8-Galphao interaction regulation, single point confirmation; shares compounds with RGS16-Gao HTS; bead-based flow cytometry RGS8-Galphao binding, fluorescence; actives lie on both sides; binding response (% of control), % at 10 µM; 3% of 1,700 active; AID 1836; in the data active = binding response below about 72% or above about 130%; inactive = in between;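 also: Galphao activated as GDP AlF4 complex before binding bead RGS8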
RGS7-Gao confirm – RGS7-Galphao interaction regulation, single point confirmation. shares compounds with RGS16-Gao HTS. 7.8% of 1,700 active. response (percent of control binding), % at 10 µM. AID 1837. bead-based flow cytometry RGS7-Galphao binding; actives lie on both sides; in the data active = response below about 75% or above about 130%; inactive = in between;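 also: fluorescent Galphao activated with GDP and aluminum fluoride binding bead-coupled RGS7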
RGS16-Gao single – RGS16-Galphao interaction regulation, single point confirmation. shares compounds with RGS16-Gao HTS. 4% of 1,700 active. response (% of control binding), % at 10 µM. bead-based flow cytometry, RGS16-Galphao binding; actives lie on both sides; in the data active = response below about 74% or above about 130%; inactive = in between;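 also: Galphao activated as the GDP aluminium fluoride complex binding bead-coupled RGS16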
RGS4-Gao single – confirmation of regulators of human RGS4-Galphao interaction. shares compounds with RGS16-Gao HTS. RGS4-Galphao binding, multiplexed bead flow cytometry; actives lie on both sides. binding response (% of control), % at 10 µM. 4% of 1,700 active. AID 1840; in the data active = binding response below about 74% or above about 130%; inactive = in between
RGS19-Gao conf – confirmation of regulators of human RGS19-Galphao interaction; shares compounds with RGS16-Gao HTS; bead-based flow cytometry RGS19-Galphao binding; actives lie on both sides; response (percent of control binding), % at 10 µM; 5% of 1,700 active; AID 1841; in the data active = response below about 50% or above about 160%; inactive = in between;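 also: 100% = no compound control and 0% = blank background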
* marks the source's active call; other numbers are inactive results; i = inactive; ? = inconclusive; nt = no result given; [ ] = remark or other dose. The list is not random: actives were taken first. Their share in the collection is about 1.2%. Unless noted, no rule for the calls is given here.

SMILES	Avidin bead fluor	RGS4-Gao reg	GSH fluor	RGS7-Gao reg	RGS16-Gao HTS	RGS8-Gao reg	RGS-Gao	Biotin-avidin	RGS8-Gao confirm	RGS7-Gao confirm	RGS16-Gao single	RGS4-Gao single	RGS19-Gao conf
COCCNC(=O)COC(=O)c1cc(-c2ccc(OC)cc2)nc2ccccc12	12	99	26	101	98	97	nt	nt	nt	nt	nt	nt	nt
COCCNC(=O)/C(C#N)=C/c1ccc(-c2ccc(S(=O)(=O)N3CCOCC3)cc2)o1	5	79	6	84	-1.2*	74	79*	2	98	116	103	108	121
O=C(NC1=NCCS1)c1sc2cc(Cl)cc(Cl)c2c1Cl	25	103	8	105	110	101	nt	nt	nt	nt	nt	nt	nt
Cc1ccc(NC(=O)CSc2nc(C)c(Cc3ccccc3)c(=O)[nH]2)cc1	1	29*	16	22*	15*	17*	nt	0	99	102	102	102	104
O=C(Nc1cccc2ncccc12)c1ccc(Br)c([N+](=O)[O-])c1	13	120	10	121	246	150*[activator]	120*	1	104	101	101	104	102
Cn1c(SCC(=O)N/N=C/C=C\c2ccccc2[N+](=O)[O-])nc2ccccc21	1	89	5	93	23*	73	89*	i	105	106	104	106	103
CCCSc1nc2c(cnn2-c2ccccc2)c(=O)n1N	7	98	nt	?	99	97	nt	nt	nt	nt	nt	nt	nt
Cc1cc(NC(=O)C2CCC2)n(-c2ccccn2)n1	-3	8.2*	48	6.5*	3.5*	14*	nt	1	99	106	100	100	99
O=C(Nc1ccc([N+](=O)[O-])cc1)Nc1ccc(Cl)cc1F	-2	11*	24	-4.6*	-52	4.4*	nt	0	100	102	102	99	102
COc1ccc(CCNC(=O)COc2ccc(C)nc2[N+](=O)[O-])cc1OC	25	101	6	104	112	102	nt	nt	nt	nt	nt	nt	nt
O=C(Nc1ccccc1N1CCCCC1)c1cccs1	14	108	34	108	106	102	nt	nt	nt	nt	nt	nt	nt
OC(c1ccc(Cl)cc1)C(O)c1nc2ccccc2[nH]1 (centres undefined)	4	121	60	109	303	141*[activator]	121*	nt	nt	nt	nt	nt	nt
O=S(=O)(NCc1ccccc1)NCc1cccc(C(F)(F)F)c1	12	101	13	?	101	99	nt	nt	nt	nt	nt	nt	nt
CNc1nc(-c2ccc3c(c2)CCN3C(=O)c2ccccc2C)cs1	3	84	18	56	109	59*	84*	0	102	102	102	101	98
Cc1ccc(C(=O)NCC(=O)OCC(=O)c2ccc3c(c2)NC(=O)CO3)cc1C	10	102	12	99	96	100	nt	nt	nt	nt	nt	nt	nt
COC(=O)C(C)NC(=O)C(C)NC(=O)OCc1ccccc1 (centres undefined)	nt	nt	15	nt	nt	nt	nt	-1	91	87	91	94	87
CCOC(=O)CCC(=O)Nc1cccc([N+](=O)[O-])c1	1	101	7	103	115	106	nt	nt	nt	nt	nt	nt	nt
Cc1cccc(NCc2cc(Cl)cc(Cl)c2O)n1	175*	274*[activator]	17	278*[activator]	323*[activator]	102	nt	0	108	86	111	95	70
CCCc1nc2c([nH]1)c(=O)n(C)c(=O)n2C	7	101	nt	?	102	102	nt	nt	nt	nt	nt	nt	nt
CCOC(=O)c1ccc(NC(=O)C2(c3ccccc3)CCCC2)cc1	5	131	7	123	321	144*[activator]	131*	nt	nt	nt	nt	nt	nt
O=C(NCCN=C1NS(=O)(=O)c2ccccc21)c1ccncc1	72*	148	10	163*[activator]	125	114	148*	-1	101	98	101	101	100
Cn1ccnc1SCC(=O)Nc1cc(S(=O)(=O)N2CCOCC2)ccc1Cl	5	102	7	99	103	101	nt	nt	nt	nt	nt	nt	nt
O=[N+]([O-])c1cccc(-c2noc(-c3ccco3)n2)c1	5	96	nt	?	92	97	nt	nt	nt	nt	nt	nt	nt
CCc1cc(=O)oc2c(C)c(OCC(=O)N3CCCc4ccccc43)ccc12	6	133	41	118	565	159*[activator]	133*	-1	99	98	97	100	103
CC(C)(O)C1=NOC(c2ccccc2)C1 (centres undefined)	200*	133	25	338*[activator]	114	99	133*	0	103	102	102	103	109
SMILES	Avidin bead fluor	RGS4-Gao reg	GSH fluor	RGS7-Gao reg	RGS16-Gao HTS	RGS8-Gao reg	RGS-Gao	Biotin-avidin	RGS8-Gao confirm	RGS7-Gao confirm	RGS16-Gao single	RGS4-Gao single	RGS19-Gao conf
CS(=O)(=O)N1CCN(C(=O)c2cccnc2)CC1	7	88	67	97	83	96	nt	nt	nt	nt	nt	nt	nt
COCCCNC(=O)c1ccccc1Oc1ccccc1	7	97	15	97	100	100	nt	nt	nt	nt	nt	nt	nt
Cc1onc(-c2ccccc2)c1CNS(=O)(=O)c1cccc(Cl)c1	6	153*[activator]	nt	?	141	127	nt	-1	100	104	101	103	94
C=C1c2cccc(O)c2C(O)=C2C(=O)[C@]3(O)C(O)=C(C(N)=O)C(=O)[C@@H](N(C)C)[C@@H]3[C@@H](O)[C@H]12	5	92	21	105	96	101	nt	nt	nt	nt	nt	nt	nt
CC(C)CSc1ccc(S(=O)(=O)NCC(=O)O)cc1[N+](=O)[O-]	169*	125	21	278*[activator]	96	97	125*	0	97	98	97	97	97
Cc1cc(C(=O)COc2ccc3ccc(=O)oc3c2)c(C)n1C	17	99	13	?	98	98	nt	nt	nt	nt	nt	nt	nt
N#Cc1cnn2c3c(cnc12)C(=O)N1CCc2ccccc2C1C3 (centres undefined)	10	102	14	100	114	106	nt	nt	nt	nt	nt	nt	nt
